The list is not random: actives were taken first. Their share in the collection is about 3%.
SARS PLpro yeast – inhibitors of SARS-CoV papain-like protease in yeast; Potency, µM (top dose mostly 32.9 µM), hits mostly activators; actives 0.19% (n = 330,000); AID 485353; S. cerevisiae expressing SARS-CoV PLpro, growth rescue; calls by dose curve; also: nearly all actives have a fitted effect of over 55% in size
Sm TGR block – S. mansoni TGR enzyme inhibition; Q962Y6; purified TGR, DTNB reduction, TNB absorbance 405 nm; Potency, µM (series often up to 114 µM), usual class: inhibitors; actives 3% (n = 360,000); AID 485364; active = well fitted inhibition curve with a large enough effect; inconclusive = small, poorly fitted or top-dose-only effect; inactive = no such curve, though single readings can be large or run the other way; also: nearly all actives have a fitted effect of over 60% in size
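TGR 20 nM + NADPH 100 uM (dispensed conc.), cpd preinc 15 min RT; start with NADPH (500 uM addition) then DTNB (15 mM addition). Kinetic TNB absorbance, 405 nm filter. Four-parameter Hill fit across titration.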
Large screens that a line does not name were inactive.

Cc1oc(CC(C)C)cc1C(N)=O	none
CCOc1ccccc1N1Cc2ccccc2C1	Sm TGR block 13µM
CC(C)(C)NC(=O)N1CCn2cccc2C1c1ccccc1F (centres undefined)	none
COc1ccc(N2C(=O)NC(=O)/C(=C\c3ccccc3[N+](=O)[O-])C2=O)cc1	Sm TGR block 16µM
Cc1cc(NS(=O)(=O)c2ccc(NC(=S)NC(=O)c3ccc(Br)cc3)cc2)no1	Sm TGR block 50.1µM
COc1ccc(C(=O)c2c3ccc([N+](=O)[O-])cc3[n+]([O-])n2CCCC(N)=O)cc1	Sm TGR block inconclusive
CCOC(=O)/C=C1\CN(Cc2cc(OC)c(OC)c(OC)c2)S(=O)(=O)c2ccc(C(F)(F)F)cc21	Sm TGR block 28.2µM
COc1ccc(OC)c(N2C(=O)NC(=O)/C(=C\c3ccc([N+](=O)[O-])s3)C2=O)c1	Sm TGR block 11µM
CCCc1ccc(OCc2ccc(C(=O)Nc3ccccc3C(=O)OC)o2)cc1	none (no result: SARS PLpro yeast)
CSc1ncc(C(=O)NCc2cccc(C)c2)c(-c2ccccc2)n1	none (no result: SARS PLpro yeast)
CN=c1scc(-c2ccccc2F)n1/N=C/c1ccc(O)c(O)c1O	Sm TGR block 17.8µM
COc1cccc(CNCCSc2nnnn2C)c1OCc1ccc(Cl)cc1	none (no result: SARS PLpro yeast)
CCn1c(=NC(=O)c2ccc(S(=O)(=O)N3CCCC3)cc2)sc2cc(Br)ccc21	none (no result: SARS PLpro yeast)
CCOP(=O)(Cc1ccc(C#N)o1)OCC	none
O=C1CC(Nc2ccccc2)C(=O)N1c1ccc(N2CCOCC2)cc1 (centres undefined)	none
Cc1ccc(NC2=NC(c3ccccc3)n3c(nc(C)cc3=O)N2)c(C)c1 (centres undefined)	Sm TGR block 25.1µM
CN=c1scc(-c2ccccc2F)n1/N=C/c1ccc[nH]1	none
CC1=NN(c2ccccc2)C(=O)C1/C=C1/C(=O)NC(=O)N(c2cccc(C)c2)C1=O (centres undefined)	none
O=C1OC(Nc2nc(-c3ccc(F)cc3)cs2)c2ccccc21 (centres undefined)	Sm TGR block 3.98µM
COC(=O)c1c(N)sc(C(=O)N2CCOCC2)c1C	none
CCOC(=O)c1c(C)nc2sc3c(c2c1-c1ccc(OC)cc1)NC(c1ccccc1)NC3=O (centres undefined)	none
O=[N+]([O-])c1cccnc1S(=O)(=O)c1ccccc1	Sm TGR block 0.316µM
O=C1CN(C(=O)Cc2ccc(F)cc2)C(c2ccccc2)c2cc(Cl)ccc2N1 (centres undefined)	none (no result: SARS PLpro yeast)
CC(C)N1C(=O)CC(Nc2ccc(N3CCOCC3)cc2)C1=O (centres undefined)	Sm TGR block 35µM
COc1cc(OC)c(NC(=O)c2cc(C)nc3c2c(C)nn3-c2ccc(C)cc2)cc1Cl	none (no result: SARS PLpro yeast)
CN1C(=O)NC(=O)/C(=C/c2ccc([N+](=O)[O-])s2)C1=O	Sm TGR block 8.9µM
Cc1cc(C)nc(NS(=O)(=O)c2ccc(NC(=S)NC(=O)c3cccnc3)cc2)n1	Sm TGR block inconclusive
O=C1CSC(=S)N1/N=C/c1cccc(C(F)(F)F)c1	none
COc1cccc(/C=N/N2C(=O)CSC2=S)c1O	Sm TGR block 5.62µM
COc1ccc(/C=C/C(=O)NC(=S)Nc2ccc(S(=O)(=O)Nc3ccc(OC)nn3)cc2)cc1	SARS PLpro yeast inconclusive
O=C1CC(c2nc3ccccc3[nH]2)CN1c1cccc(Cl)c1 (centres undefined)	none (no result: SARS PLpro yeast)
CCOc1ccc(N2CC(=O)N(c3ccc(OCC)cc3)CC2=O)cc1	none
COc1ccc(-n2nnc(-c3nsc(NC(=O)c4cccs4)n3)c2C)cc1OC	none (no result: SARS PLpro yeast)
CCOC(=O)C(=O)C1=C(N2CCOCC2)/C(=C\c2cccc([N+](=O)[O-])c2)CC1	Sm TGR block 39.8µM
Cn1cc(C(N)=O)c2ccccc21	none
O=C(CSCc1nc2cccnc2n1C1CCCCC1)NCc1cccc(Br)c1	none (no result: SARS PLpro yeast)
COc1cc2ncc3c(-c4ccc(C)cc4)nn(-c4ccc(F)cc4F)c3c2cc1OC	none (no result: SARS PLpro yeast)
Cc1ccc(/C=C/C(=O)O)cc1S(=O)(=O)NCCCC(=O)O	Sm TGR block inconclusive
COc1ccccc1S(=O)(=O)N1CCn2cccc2C1C (centres undefined)	Sm TGR block inconclusive
CC(C)CC(=O)NC(=S)Nc1ccc(N2CCOCC2)cc1	Sm TGR block inconclusive
COC(=O)c1ccccc1NC(=O)C1=C(C)C(=O)OC12CCCCCC2	none (no result: SARS PLpro yeast)
Cc1cc(C)n2nc(-c3ccsc3-n3c(C)ccc3C)cc2n1	Sm TGR block 3.5µM
O=C(/C(=C/c1ccncc1)n1ccnc1)c1ccc(Cl)cc1Cl	none
Cc1cc2ccccc2c(=O)[nH]1	none
COc1cccc(CNC(=O)CSc2ccc(-c3sc(-c4ccccc4)nc3C)nn2)c1	none (no result: SARS PLpro yeast)
O=C1CC(Nc2ccc(N3CCOCC3)cc2)C(=O)N1C1CCCCC1 (centres undefined)	Sm TGR block 40µM
Cc1ccc(C(=O)c2oc3ccccc3c2NC(=O)COc2ccc(C(C)C)cc2)cc1	none (no result: SARS PLpro yeast)
Cc1ccccc1Nc1ncnc2c1c(-c1ccccc1)cn2-c1ccc(F)cc1	none (no result: SARS PLpro yeast)
Cn1nc(-c2ccc(N3CCOCC3)c(NS(=O)(=O)c3ccc(Cl)cc3)c2)c2ccccc2c1=O	none

From PubChem BioAssay
